From PubChem
C diff HTS: C. difficile growth inhibitors, primary screen, HTS; AID 1259249, 2017; 0.25% of 86,000 active; growth activity, negative = inhibition, % at 16 µg/mL (by protocol); Clostridium difficile clinical isolate growth, OD600, 24 h; hits give low values;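 active means mean growth activity at or below -80% and every replicate also at or below -80%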
Of the large screens only hits and unclear results are named; the others gave an inactive call. Shown is part of a subset that was picked to be rich in hits.

O=C(Nc1ccccc1F)N1CCCCN2[C@H](CO)[C@@H](c3ccc(/C=C/c4ccccc4)cc3)[C@@H]2C1	none
CCCNC(=O)C[C@H]1CC[C@H]2[C@@H](COC[C@@H](O)CN2Cc2cccc(F)c2)O1	none
C[C@@H]1CN([C@H](C)CO)C(=O)Cc2cc(NC(=O)CCC(F)(F)F)ccc2O[C@@H]1CN(C)S(=O)(=O)c1ccc(F)cc1	none
CC(C)CC#Cc1ccc([C@@H]2[C@@H](CO)N3CCCCN(C(=O)Nc4ccccc4)C[C@@H]23)cc1	none
O=C(Nc1ccccc1F)N1CCCCN2[C@H](C1)[C@H](c1ccc(/C=C/c3ccccc3)cc1)[C@@H]2CO	none
COc1ccc(C#Cc2ccc([C@@H]3[C@@H](CO)N4CCCCN(C(=O)Nc5ccc(F)cc5)C[C@H]34)cc2)cc1	none
C[C@@H]1CCCCO[C@H](CN(C)C(=O)c2ccncc2)[C@H](C)CN([C@@H](C)CO)C(=O)c2cc(NC(=O)C3CCCCC3)ccc2O1	none
C[C@@H]1CN([C@H](C)CO)C(=O)c2cc(NS(C)(=O)=O)ccc2O[C@H]1CN(C)CC1CCCCC1	none
Cc1noc(C)c1NC(=O)N(C)C[C@@H]1OCCCC[C@H](C)Oc2ccc(NS(=O)(=O)c3cn(C)cn3)cc2C(=O)N([C@@H](C)CO)C[C@@H]1C	none
O=C(Nc1cccc(F)c1)N1CCCCN2[C@H](CO)[C@H](c3ccc(-c4ccncc4)cc3)[C@@H]2C1	none
COCC(=O)Nc1ccc2c(c1)[C@H]1C[C@H](CC(=O)N3CCc4ccccc4C3)O[C@@H](CO)[C@H]1O2	none
CN1C(=O)c2cc(NS(=O)(=O)c3ccc(F)cc3)ccc2OC[C@H]2O[C@H](CC(=O)O)CC[C@H]21	none
Cc1ccc(-c2ccc([C@H]3[C@H]4CN(C(=O)Nc5cccc(F)c5)CCCCN4[C@H]3CO)cc2)cc1	none
CC(C)NC(=O)Nc1ccc2c(c1)C(=O)N([C@H](C)CO)C[C@@H](C)[C@H](CN(C)C(=O)Nc1ccc3c(c1)OCO3)OCCCC[C@@H](C)O2	none
COc1ccc(C#Cc2ccc([C@H]3[C@@H](CO)N4CCCCN(C(=O)Nc5ccc(F)cc5)C[C@H]34)cc2)cc1	none
Cc1ccc(-c2ccc([C@H]3[C@H](CO)N4CCCCN(C(=O)Nc5cccc(F)c5)C[C@@H]34)cc2)cc1	C diff HTS -99
CC(C)CC#Cc1ccc([C@H]2[C@H]3CN(C(=O)Nc4ccccc4)CCCCN3[C@H]2CO)cc1	none
O=C1[C@H](Cc2ccccc2)CCn2cc(nn2)COCC2CCCN12 (stereo not given in full)	none
